{
  "source": "PubChem BioAssay (NCI)",
  "note": "Compounds without any hit were thinned out: in the full panel of roughly 83,000, 20% have a hit.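 Cells were grown in 96-well plates and exposed to the test compound at a single concentration for 48 hours; results are reported as percent growth, with values below 10 considered active.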 Unmarked numbers belong to inactive results. Active and inactive are the calls of the source.",
  "data": [
    {"test_system": "SF-295 CNS", "experiment": "NCI-60 one-dose screen, 48 h (100 = growth as untreated, 0 = no growth, -100 = all killed)", "conditions": "10 µM unless noted", "units": {"growth": "%"}, "values": [
      {"smiles": "COc1ccc(Cn2cc3c(c2-c2cc(OC)c(OC)c(OC)c2)CCc2c(CN4CCCC4)noc2-3)cc1", "growth": 12.1},
      {"smiles": "Cc1nn(-c2ccccc2)c2ncnc(N/N=C/c3cccc(O)c3)c12", "growth": 46.5},
      {"smiles": "COc1ccc(C2CC(c3ccc(Nc4nc(NCCO)nc(N5CCOCC5)n4)cc3)=Nc3c(N)nc(N)nc3N2)cc1", "note": "(configuration not stated)", "growth": 106},
      {"smiles": "O=C(CN1CCN(c2cc(=O)n(-c3ccccc3)c3ccccc23)CC1)Nc1ccc(F)cc1", "growth": 71.8}
    ]},
    {"test_system": "SF-539 CNS", "experiment": "NCI-60 one-dose screen, 48 h (100 = growth as untreated, 0 = no growth, -100 = all killed)", "conditions": "10 µM unless noted", "values": [
      {"smiles": "COc1cc2nc(Cl)nc(Nc3cccc(C4=Nc5c(N)nc(N)nc5NC(c5ccccc5)C4)c3)c2cc1OC", "note": "(configuration not stated)", "growth": "99.8%"},
      {"smiles": "C#C[C@]1(O)CC[C@H]2[C@@H]3CC=C4c5sc(-c6ccc7c(c6)OCO7)nc5CC[C@]4(C)[C@H]3CC[C@@]21C", "growth": "-36.6% (active)"},
      {"smiles": "CCO/C=N/C1=C(C#N)C(c2ccc(F)cc2)c2sc3c(C)cccc3c2O1", "note": "(configuration not stated)", "growth": "-10.1% (active)"},
      {"smiles": "COc1ccc(/C=C(\\C#N)C(=O)N2c3ccccc3Sc3ccc(SC)cc32)cc1F", "growth": "96.7%"},
      {"smiles": "NC(N)=Nc1ccc(Oc2cccc(Nc3ccc(Cl)c(C(F)(F)F)c3)c2)cc1", "growth": "80.9%"},
      {"smiles": "COc1ccccc1-n1cc(C#N)c(N)c1C(=O)c1ccc(Br)cc1", "growth": "82.7%"},
      {"smiles": "Cc1cccc(/C=C/C(=O)Nc2ncc(Cc3cccc(C)c3)s2)c1", "growth": "4.05% (active)"},
      {"smiles": "C=C(C=O)[C@@H]1CC[C@]2(C)[C@H](CC=C3[C@H]4[C@@H](C)[C@H](C)CC[C@]4(C(=O)OC)CC[C@]32C)[C@@]1(C)CCC#N", "growth": "-61.4% (active)"},
      {"smiles": "NC(N)=Nc1ccc(Oc2cccc(Nc3ccc(Br)c(C(F)(F)F)c3)c2)cc1", "growth": "54.3%"},
      {"smiles": "Nc1nc(N)c2c(n1)NC(c1ccc(C(F)(F)F)cc1)CC(c1ccc(Nc3nc(NCCO)nc(N4CCOCC4)n3)cc1)=N2", "note": "(configuration not stated)", "growth": "75.3%"},
      {"smiles": "COc1ccccc1-n1cc(C#N)c(N)c1C(=O)c1ccc(C)cc1", "growth": "97%"},
      {"smiles": "O=C(CCn1c[n+](CC(=O)c2ccc(F)cc2)c2ccccc21)Nc1cccc2cccnc12", "growth": "89.6%"},
      {"smiles": "C#CCn1cccc1CNc1ccc(OC)cc1", "growth": "-94.4% (active)"},
      {"smiles": "NC(N)=Nc1ccc(Oc2cccc(Oc3ccc(Cl)c(C(F)(F)F)c3)c2)cn1", "growth": "-79.7% (active)"},
      {"smiles": "CCn1c2ccccc2c2cc(-n3nncc3-c3ccccc3)ccc21", "growth": "-17.7% (active)"},
      {"smiles": "COc1ccc(COc2ccc(/C=C3\\C(=O)Nc4ccccc43)cc2OC)cc1", "growth": "95.9%"},
      {"smiles": "O=C(CCn1cc[n+](CC(=O)c2ccc(-c3ccccc3)cc2)c1)Nc1cccc2cccnc12", "growth": "80.8%"},
      {"smiles": "C[C@@H]1C[C@H]2C(=O)O[C@@H](C)C(NC(=O)[C@H](Cc3cc(F)cc(F)c3)NC(=O)Nc3ccc(C4CC4)cc3F)C(=O)N3CCC[C@H]3C(=O)N3CCCC[C@H]3C(=O)N[C@@H](CO)C(=O)N2C1", "note": "(some centres not stated)", "growth": "35.4%"},
      {"smiles": "CCOC(=O)c1c(Nc2ccccc2)nn2c(-c3ccccc3)ccnc12", "growth": "92.5%"},
      {"smiles": "C#C[C@]1(O)CC[C@H]2[C@@H]3CC=C4c5sc(-c6cccc(O)c6)nc5CC[C@]4(C)[C@H]3CC[C@@]21C", "growth": "-68.9% (active)"},
      {"smiles": "C#C[C@]1(O)CC[C@H]2[C@@H]3CC=C4c5sc(-c6ccc(C)cc6)nc5CC[C@]4(C)[C@H]3CC[C@@]21C", "growth": "-47.7% (active)"},
      {"smiles": "NS(=O)(=O)c1ccc(-n2cc(-c3cccc(NC(=O)c4ccc(N5CCOCC5)c(C(F)(F)F)c4)c3)nn2)cc1", "growth": "42.7%"},
      {"smiles": "CCO/C=N/C1=C(C#N)C(c2ccc(OC)cc2)c2sc3c(CC)cccc3c2O1", "note": "(configuration not stated)", "growth": "4.01% (active)"},
      {"smiles": "O=C(CN1CCN(c2cc(=O)[nH]c3ccc(F)cc23)CC1)Nc1ccc(Cl)cc1", "growth": "56.9%"},
      {"smiles": "COc1cc2nc(Cl)nc(Nc3cccc(C4=Nc5c(N)nc(N)nc5NC(c5ccc6c(c5)OCO6)C4)c3)c2cc1OC", "note": "(configuration not stated)", "growth": "86.5%"},
      {"smiles": "CC1(C)NCCC[C@]2(C)[C@H]3C/C(=N\\O)C4[C@@H]5C[C@@](C)(CO)CC[C@]5(C)CC[C@@]4(C)[C@]3(C)CC[C@@H]12", "note": "(some centres not stated)", "growth": "97.8%"},
      {"smiles": "C#Cc1nc(/C=C/C(=O)c2nccn2C)cs1", "growth": "-82.7% (active)"},
      {"smiles": "COc1cc2nc(Cl)nc(Nc3cccc(C4=Nc5c(N)nc(N)nc5NC(c5ccc(Cl)cc5)C4)c3)c2cc1OC", "note": "(configuration not stated)", "growth": "89.3%"},
      {"smiles": "CC(C)(C)c1ccc(C(=O)Nc2sc3c(c2C(N)=O)CCC(O)C3)cc1", "note": "(configuration not stated)", "growth": "23.3%"},
      {"smiles": "COc1ccc(-c2nc3cccc(O)c3c(=O)n2Cc2ccccc2)cc1COc1ccc(NC(C)=O)cc1", "growth": "40.1% [3 µM]"},
      {"smiles": "N#Cc1cn(Cc2ccc(Cl)cc2Cl)c(C(=O)c2ccc(Br)cc2)c1N", "growth": "81.4%"},
      {"smiles": "O=C(CCn1c[n+](CC(=O)c2ccc(-c3ccccc3)cc2)c2ccccc21)Nc1cccc2cccnc12", "growth": "75.5%"},
      {"smiles": "Cc1ccc(-c2nnc(SCc3ccc(O)c4ncccc34)o2)cc1", "growth": "14.9%"},
      {"smiles": "Cc1ccc(S(=O)(=O)N(CC[C@@H]2C[C@H]2c2cc3ccccc3o2)S(=O)(=O)c2ccc(C)cc2)cc1", "growth": "101%"},
      {"smiles": "COc1ccc(Cn2cc3c(c2-c2cc(OC)c(OC)c(OC)c2)CCc2c(CN4CCCC4)noc2-3)cc1", "growth": "0.316% (active)"},
      {"smiles": "Cc1nn(-c2ccccc2)c2ncnc(N/N=C/c3cccc(O)c3)c12", "growth": "50.4%"},
      {"smiles": "COc1ccc(C2CC(c3ccc(Nc4nc(NCCO)nc(N5CCOCC5)n4)cc3)=Nc3c(N)nc(N)nc3N2)cc1", "note": "(configuration not stated)", "growth": "92.2%"},
      {"smiles": "O=C(CN1CCN(c2cc(=O)n(-c3ccccc3)c3ccccc23)CC1)Nc1ccc(F)cc1", "growth": "76.6%"}
    ]}
  ]
}
